Sampled rows, rich in hits. Any-hit rate of the full collection: about 8.7%.
Sfp inh: Sfp phosphopantetheinyl transferase inhibition; Q9F4F7; Biochemical Sfp PPTase activity, qHTS; Potency, µM, most hits filed as inhibitors; 310,000 compounds, 3.5% hits;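 note: the enzyme is Sfp with the accession as filed and its product quenches rhodamine fluorescence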
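Fluorescence-quenching assay: 15 nM Sfp-PPTase preincubated 15 min at room temperature with compound, then 5 uM rhodamine-CoA and 12.5 uM BHQ-2-labelled YbbR peptide added. Fluorescence (ex 525/em 598 nm) read at start and after 30 min; difference gives rate.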
HP1b chromo inh: blocks HP1-beta chromodomain binding to methylated histone tails; P83916; AlphaScreen HP1-beta / biotin-H3K9me3 peptide binding; Potency, µM (doses to about 114 µM), most hits filed as inhibitors; 390,000 compounds, 0.56% hits; AID 540317; note: nearly all actives have a fitted effect of over 70% in size
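Compound inhibition of the preformed complex between 50 nM HP1-beta and 50 nM biotinylated H3K9me3 peptide was read by AlphaScreen. Buffer was PBS pH 7.4 with 0.01% Tween-20. Incubations ran 30 min at room temperature, with 10 ug/mL donor/acceptor beads.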
12-LOX inh: inhibitors of human 12S-lipoxygenase ALOX12; 580,000 compounds, 1.1% hits; purified 12hLO, xylenol orange hydroperoxide absorbance; Potency, µM (highest dose often 108 µM), actives largely listed as inhibitors; P18054; AID 1671190
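Purified human 12hLO (150 nM final) in 25 mM Hepes, 0.01% Triton X-100, pH 7.0 was preincubated 15 min at room temperature with compound. Then 40 uM arachidonic acid was added, 30 min. Hydroperoxide was read by Fe-XO absorbance ratio 573/405 nm.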
G9a block: G9a (human) methyltransferase inhibition. Potency, µM (titrated, usually from 102 µM), hits mostly inhibitors. 350,000 compounds, 8.8% hits. Q96KQ7. G9a H3K9 monomethylation, AlphaScreen, 2 h; note: nearly all actives have a fitted effect of over 75% in size
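Using a bead-based AlphaScreen, monomethylated H3K9 product from 2 h room-temperature reactions (G9a 20 nM, peptide 500 nM, SAM 20 uM) was detected with 0.5 ug/mL rabbit anti-H3K9me1 antibody.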
JMJD2A Tudor: blocks the human JMJD2A Tudor domain. AlphaScreen JMJD2A-Tudor / H3K4me3 peptide binding. Potency, µM (titrated, usually from 114 µM), usual class: inhibitors. 390,000 compounds, 4.4% hits. AID 504339; note: nearly all actives have a fitted effect of over 50% in size
Target sequence (O75164 whole entry, looked up, the tested form may be a part): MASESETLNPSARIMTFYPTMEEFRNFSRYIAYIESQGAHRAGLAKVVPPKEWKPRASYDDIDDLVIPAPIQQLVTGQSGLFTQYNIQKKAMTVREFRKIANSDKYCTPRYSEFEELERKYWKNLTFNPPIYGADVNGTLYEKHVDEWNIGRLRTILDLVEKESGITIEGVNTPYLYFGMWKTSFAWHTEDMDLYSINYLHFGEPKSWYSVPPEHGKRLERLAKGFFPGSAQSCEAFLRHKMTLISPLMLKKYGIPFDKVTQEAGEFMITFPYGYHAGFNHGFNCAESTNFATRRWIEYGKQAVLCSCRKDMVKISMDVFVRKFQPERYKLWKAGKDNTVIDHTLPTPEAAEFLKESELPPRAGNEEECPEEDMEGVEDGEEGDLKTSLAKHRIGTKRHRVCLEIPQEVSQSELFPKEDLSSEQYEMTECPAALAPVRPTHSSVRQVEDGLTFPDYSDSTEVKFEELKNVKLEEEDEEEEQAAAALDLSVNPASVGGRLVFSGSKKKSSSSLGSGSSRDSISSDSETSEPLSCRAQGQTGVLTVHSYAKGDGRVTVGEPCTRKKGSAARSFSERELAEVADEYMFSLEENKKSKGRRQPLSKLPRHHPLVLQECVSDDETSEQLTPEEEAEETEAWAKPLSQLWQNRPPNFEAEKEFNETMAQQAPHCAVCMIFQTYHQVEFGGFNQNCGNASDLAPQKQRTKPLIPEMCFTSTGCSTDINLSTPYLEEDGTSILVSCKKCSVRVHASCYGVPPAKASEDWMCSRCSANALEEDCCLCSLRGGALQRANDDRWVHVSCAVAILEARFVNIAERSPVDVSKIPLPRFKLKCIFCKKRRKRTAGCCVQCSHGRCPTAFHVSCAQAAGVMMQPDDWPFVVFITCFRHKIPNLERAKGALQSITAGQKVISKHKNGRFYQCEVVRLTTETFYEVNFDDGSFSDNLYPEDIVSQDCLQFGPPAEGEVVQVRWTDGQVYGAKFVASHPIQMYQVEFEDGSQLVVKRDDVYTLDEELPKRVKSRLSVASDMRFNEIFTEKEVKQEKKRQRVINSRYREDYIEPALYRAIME
BAZ2B block: blocks human BAZ2B. AID 504333. 360,000 compounds, 4.4% hits. AlphaScreen BAZ2B-H3K14Ac peptide displacement. Potency, µM (titrated, usually from 114 µM), hits mostly inhibitors. Q9UIF8; note: nearly all actives have a fitted effect of over 60% in size
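Complex of BAZ2B and biotin-H3K14Ac (50 nM apiece) forms over 30 min at RT, then faces library compounds up to 110 uM for another 30 min; AlphaScreen beads added, 20 min dark incubation, luminescence read.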
Hits are given with their value; [ ] = remark or other dose. Calls come from the whole dose curve; as a rule, active = well fitted curve in the direction sought with a large enough effect; inconclusive = small, poorly fitted or top-dose-only effect, or another doubt; inactive = no such curve, though single readings can be large; an effect the other way counts as inactive or inconclusive.

Results for CCOC(=O)C(C(=O)Nc1ccccn1)C1CCCCC1 (stereo unspecified) ?
Sfp inh: inactive; HP1b chromo inh: inactive; 12-LOX inh: inconclusive; G9a block: 50.1µM; JMJD2A Tudor: 89.1µM; BAZ2B block: inactive

Results for Cc1c(CN(C)CCc2ccccc2)c(=O)n(-c2ccccc2)n1C ?
Sfp inh: inactive; HP1b chromo inh: inconclusive; 12-LOX inh: inconclusive; G9a block: 4µM; JMJD2A Tudor: 3.5µM; BAZ2B block: inconclusive

How did CC(C)CCC(CCNC(C)c1cccs1)C1CCOC(C)(C)C1 (stereo unspecified) do in these assays?
12-LOX inh: 1.78µM

What do the screens show for `CCS(=O)(=O)c1ccc2oc([C@H]3CCN(C(C)C)C3)nc2c1`?
12-LOX inh: inactive

What do the screens show for `CN1CCN(CCCNC(=O)c2nc3ccccc3c(=O)[nH]2)CC1`?
12-LOX inh: inactive

Results for O=C(Cc1nc2ccccc2s1)c1ccc(O)cc1O ?
Sfp inh: 50µM; G9a block: inconclusive; BAZ2B block: inactive

How did CCCOc1ccccc1C(C)Nc1nc(-c2cccnc2)nc2c1CNC2 (stereo unspecified) do in these assays?
12-LOX inh: inactive

How did CCOc1ccc(C2NC(=O)N(Cc3noc(C4CCCCC4)n3)C3=C2C(=O)OC3)cc1 (stereo unspecified) do in these assays?
12-LOX inh: inactive

How did Cc1ccnc(NC(=O)Cc2nc(-c3ccccc3)oc2C)c1 do in these assays?
12-LOX inh: inactive

Results for Cc1ccc(C)c(N2CCN(S(=O)(=O)c3c(C(=O)N4CCC(C)CC4)c(C)n(C)c3C)CC2)c1 ?
HP1b chromo inh: inactive; 12-LOX inh: inconclusive; G9a block: inactive[12.7 µM]; JMJD2A Tudor: inconclusive; BAZ2B block: 50.1µM

Results for O=C(Nc1cc(C(F)(F)F)ccc1Cl)c1cccc(OCc2ccccc2)c1 ?
12-LOX inh: inactive

How did N[C@@H](C(=O)O)c1ccc(C(=O)O)c(O)c1 do in these assays?
Sfp inh: inactive; 12-LOX inh: inactive

What do the screens show for `CNC(=S)N/N=C(\C)c1ccc(N2CCOCC2)cc1`?
Sfp inh: 50µM; HP1b chromo inh: inactive; 12-LOX inh: inactive; G9a block: inconclusive; JMJD2A Tudor: inactive; BAZ2B block: inconclusive

What do the screens show for `CCCn1nc(C)cc1CN(C)c1ccc(NC(=O)c2ccccc2C)cc1C(=O)O`?
12-LOX inh: 10µM

What do the screens show for `CCc1ccc(C(O)(CC(C)C)C(CN2CCOCC2)c2ccccc2)cc1` (stereo unspecified)?
Sfp inh: inactive; HP1b chromo inh: inactive; 12-LOX inh: inconclusive; G9a block: inactive; JMJD2A Tudor: inactive; BAZ2B block: inactive

How did CCOC(=O)c1c(C)[nH]c(N=Nc2ccccc2)c1C do in these assays?
Sfp inh: inactive; HP1b chromo inh: 39.8µM; 12-LOX inh: inconclusive; G9a block: 39.8µM; JMJD2A Tudor: 56.2µM; BAZ2B block: 35.5µM

How did COc1ccc(-c2[nH]c(-c3cccc(OC)c3)nc2SCC(=O)NCc2ccco2)cc1 do in these assays?
Sfp inh: inactive; HP1b chromo inh: inactive; 12-LOX inh: inactive; G9a block: 18µM; JMJD2A Tudor: inconclusive; BAZ2B block: inconclusive

What do the screens show for `COc1cccc(C2CC(c3c(-c4ccccc4)c4cc(Cl)ccc4[nH]c3=O)=NN2S(C)(=O)=O)c1OC` (stereo unspecified)?
Sfp inh: inactive; HP1b chromo inh: inactive; 12-LOX inh: inactive; G9a block: 40µM; JMJD2A Tudor: inactive; BAZ2B block: inactive

Results for COc1cc(NC(=O)C2CCCC2)c(OC)cc1Cl ?
Sfp inh: inactive; HP1b chromo inh: inactive; 12-LOX inh: inactive; G9a block: inactive; JMJD2A Tudor: inactive; BAZ2B block: inactive

Results for Cc1nc(C(C)C)sc1C(=O)N1C[C@@H](C)[C@](O)(C2CCC2)C1 ?
12-LOX inh: inactive

How did COc1ccc(-n2nnnc2Sc2ccc(S(=O)(=O)N3CCOCC3)cn2)cc1 do in these assays?
Sfp inh: 45µM; HP1b chromo inh: inconclusive; 12-LOX inh: inactive; G9a block: 1.8µM; JMJD2A Tudor: 22µM; BAZ2B block: inactive

What do the screens show for `Cc1cccc(C(=O)OCc2cc(=O)oc3c(C)c(C)ccc23)c1O`?
Sfp inh: inactive; HP1b chromo inh: inactive; G9a block: 39.8µM; JMJD2A Tudor: inactive; BAZ2B block: inactive

What do the screens show for `O=C(Cn1nc2n(c1=O)CCN(Cc1cccc(Cl)c1)C2=O)NCCC1=CCCCC1`?
12-LOX inh: inactive

Results for COCC(=O)N[C@H]1CC[C@]2(C)CCC([C@H](C)C(=O)NCc3ccc4c(c3)OCO4)[C@H](O)[C@H]2[C@@H]1C (stereo partly specified) ?
12-LOX inh: inactive

Results for Fc1ccc(/C=N/Nc2ccc(C(F)(F)F)cn2)cc1 ?
12-LOX inh: inactive

What do the screens show for `Cc1ccccc1NC(=O)N1CCC(CCNC(=O)c2cc(F)ccc2F)CC1`?
12-LOX inh: inactive

What do the screens show for `O=C(O)c1ccc(/C=N/N2CCN(Cc3ccccc3)CC2)cc1`?
Sfp inh: inactive; HP1b chromo inh: inactive; 12-LOX inh: inactive; G9a block: inconclusive; JMJD2A Tudor: inactive; BAZ2B block: 89µM

What do the screens show for `CCN(CC)S(=O)(=O)c1ccc(C(=O)Nc2nnc(C(C)C)s2)cc1`?
Sfp inh: inactive; HP1b chromo inh: inactive; 12-LOX inh: inactive; G9a block: 35.5µM; JMJD2A Tudor: inactive; BAZ2B block: inactive

Results for Cc1cc(C)c(S(=O)(=O)N2CCOC2CNC(=O)C(=O)NCCc2ccc(S(N)(=O)=O)cc2)c(C)c1 (stereo unspecified) ?
Sfp inh: inactive; HP1b chromo inh: inactive; 12-LOX inh: inactive; G9a block: inactive; JMJD2A Tudor: inactive; BAZ2B block: inactive

What do the screens show for `COc1cc(-c2nc3sccn3c2Nc2cccc(C)c2)ccc1O`?
HP1b chromo inh: inconclusive; 12-LOX inh: inactive; G9a block: 11µM; JMJD2A Tudor: 45µM; BAZ2B block: 13µM

How did COc1ccc(OC)c(Nc2nc(-c3sc(NC(=O)c4ccccc4)nc3C)cs2)c1 do in these assays?
Sfp inh: inactive; G9a block: inactive[12.7 µM]; BAZ2B block: inactive

How did Cc1ccc(NC(=O)c2cc(Cl)cc(Cl)c2)nc1 do in these assays?
12-LOX inh: inactive

Results for CCOc1ccc(N=Nc2c(C)[nH]n(-c3ccccc3)c2=O)cc1 ?
Sfp inh: inconclusive; HP1b chromo inh: inactive; 12-LOX inh: inconclusive; G9a block: inactive[0.501 µM]; JMJD2A Tudor: inconclusive; BAZ2B block: inconclusive

Results for COC(=O)C1=CN(CC(=O)Nc2c(C)cccc2C)S(=O)(=O)N=C1C ?
12-LOX inh: inactive

How did O=C(CN1CCN(C(c2ccccc2)c2ccccc2)CC1)N1CCOCC1 do in these assays?
Sfp inh: inactive; HP1b chromo inh: inactive; 12-LOX inh: inconclusive; G9a block: 8.9µM; JMJD2A Tudor: 18µM; BAZ2B block: 50µM

How did O=C(NNS(=O)(=O)c1ccccc1)c1cccc([N+](=O)[O-])c1 do in these assays?
Sfp inh: inactive; HP1b chromo inh: inactive; 12-LOX inh: inactive; G9a block: inconclusive; JMJD2A Tudor: 13µM; BAZ2B block: inactive

Screens from PubChem BioAssay.
